From PubChem BioAssay AID938 (National Center for Advancing Translational Sciences (NCATS), 2007)
Values joined by “and” are separate entries in the source; they are usually repeats but may differ in a detail not shown here. Equal values may be shown once. About 1,800 (2.5%) of roughly 73,000 compounds were called active. Entries that show only a call come without a potency. Inconclusive results (about 13%) are left out. Calls follow the shape of the dose curve; as a rule, active = well fitted activation curve with a large enough effect; inconclusive = small, poorly fitted or top-dose-only effect; inactive = no such curve, though single readings can be large or run the other way. This excerpt belongs to a sample that is enriched for actives. A structure can be active in one record and inactive in another.

Assay: qHTS Assay for Agonists of the Thyroid Stimulating Hormone Receptor: Activators of Intracellular cAMP Concentrations in Parental HEK 293; also: nearly all actives have a fitted effect of over 55% in size
Conditions: parental HEK293 CNG cAMP sensor, membrane potential fluorescence; series mostly up to 57.1 µM
Outline: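 Parental HEK 293 cells stably expressing a cAMP-gated CNG channel were loaded with membrane potential dye containing 100 uM RO 20-1724 for 60 min. Compound added for 30 min; depolarization read as fluorescence intensity at 590 nm.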
Potency is read from the fitted curve at half-maximal effect.

| Structure (SMILES) | Potency | activation |
| --- | --- | --- |
| CC(C)C(NC(=O)OCc1ccccc1)C(=O)OCC(=O)N1C(C)CCCC1C (centres undefined) | inactive |  |
| O=C(Nc1ccccc1)N[C@H]1C[C@H](C(=O)O)Nc2cc(Cl)cc(Cl)c21 | inactive |  |
| COc1ccc(C2C(C(=O)Nc3ccccc3OC)=C(C)Nc3nnnn32)c(OC)c1 (centres undefined) | inactive |  |
| O=C(Cn1nnc(-c2ccccc2)n1)NCc1ccc2c(c1)OCO2 | inactive |  |
| Cc1cc(NC(=O)Cn2nc(C(F)(F)F)c3c2CCCC3)no1 | inactive |  |
| CCc1ccc(-c2nnn(Cc3nc4ccccc4s3)n2)cc1 | 15.8 µM (active) |  |
| Cc1ccc(-c2nnn(CC(=O)N(CCO)C(C(=O)NC(C)(C)C)c3ccncc3)n2)cc1 (centres undefined) | inactive |  |
| COCCNC(=O)C(c1ccc(C)o1)N(Cc1cccs1)C(=O)c1snc(C(N)=O)c1N (centres undefined) | inactive |  |
| CO[C@@H]1COC(=O)[C@H](Cc2ccccc2)NC(=O)C/C=C\[C@@H](C)[C@H](OC)COC(=O)[C@@H](C)NC(=O)C/C=C\[C@H]1C |  | 8.45% [at 11.4 µM] (inactive) and -4.16% [at 11.4 µM] (inactive) |
| CCOC(=O)c1nnn(-c2nc(OC)nc(N(C)C)n2)c1-c1ccccc1 | inactive |  |
| CO[C@H]1COC(=O)[C@@H](OCc2ccccc2)/C=C\[C@H](C)[C@@H](OC)COC(=O)[C@H](OCc2ccccc2)/C=C\[C@@H]1C |  | -2.98% [at 11.4 µM] (inactive) |
| O=C(O)COc1c(Cl)cc(Cl)c2cccnc12 |  | 14.2% [at 11.4 µM] (inactive) |
| COc1ccc(CCn2nnnc2C(c2ccccc2)N2CCN(C)CC2)cc1OC (centres undefined) | inactive |  |
| Cc1ccc(C(=O)CSc2nc3ccccc3c(=O)n2N)o1 | inactive |  |
| COC(=O)[C@@]1(Cc2ccccc2)[C@H]2c3cc(C(=O)N4CCCC4)n(Cc4ccc(C)o4)c3C[C@H]2CN1C(=O)c1ccccc1 | 1.58 µM (active) |  |
| CCOC(=O)N/N=C1/C[C@@H](O)[C@@H](O)[C@@H]2[C@@H]3C(=O)N(CC)C(=O)[C@H]3CC[C@H]12 |  | 2.56% [at 11.4 µM] (inactive) |
| CN(C)CCCCNC(=O)c1ccc(Cc2nc3ccccc3[nH]2)cc1 | inactive |  |
| CC(C)(C)NC(=O)C(c1ccncc1)N(C(=O)CNC(=O)c1ccco1)c1ccc2c(c1)OCO2 (centres undefined) | inactive |  |
| Cc1ccc(/C(=C/CN2CCCC2)c2ccccn2)cc1 | inactive and 25.1 µM (active) |  |
| N/C(=N\c1nc2ccccc2o1)NC(=O)C(Cc1ccccc1)N1C(=O)c2ccccc2C1=O (centres undefined) | inactive |  |

| Structure (SMILES) | Potency | activation |
| --- | --- | --- |
| c1ccc2nc(C3=NCCN3)cnc2c1 | inactive |  |
| COc1ccc(NC(=O)N2CC3(CCN(C(=O)c4cccn4C)CC3)C2)cc1 | inactive |  |
| O=C(O)CCCCC(=O)O | inactive |  |
| CCOC(=O)c1[nH]c2c(c1C)C(=O)CC(c1ccc(N(C)C)cc1)C2 (centres undefined) | inactive |  |
| Cc1cccc(OCc2nnc(SCn3nnc4ccccc4c3=O)o2)c1 | 25.1 µM (active) |  |
| CC1=CC(C)(C)N(C(=O)CSc2nnc(-c3ccccc3)o2)c2ccc(C)cc21 | 2 µM (active) |  |
| COc1ccc(COC(=O)N/N=C2/C[C@@H](O)[C@@H](O)[C@@H]3[C@@H]4C(=O)N([C@@H](C)c5ccccc5)C(=O)[C@H]4CC[C@@H]23)cc1 |  | -0.62% [at 11.4 µM] (inactive) |
| COc1ccc(CC(=O)Nc2c3c(nn2-c2cccc(Cl)c2)CS(=O)C3)cc1 (centres undefined) | inactive |  |
| C[C@H]1CC[C@H](C(=O)O)N[C@@H]1c1ccc(C#Cc2ccccc2)cc1 |  | 0.689% [at 11.4 µM] (inactive) |
| Cc1cccc(OCc2nnc(SCc3nc4cc(C(F)(F)F)ccc4c(=O)[nH]3)o2)c1 | inactive |  |
| COc1cccc(Cn2c(=O)c(-c3ccccc3)nc3cnc(OC)nc32)c1 | inactive |  |
| CCCCOC(=O)NCN1C(=O)C2C3C=CC(C3)C2C1=O (centres undefined) | inactive |  |
| CC(C)C(c1nnnn1CCc1ccccc1)N1CCN(C(=O)c2ccco2)CC1 (centres undefined) | inactive |  |
| CC(C)NC(=O)CCCn1c(=S)[nH]c2cc3c(cc2c1=O)OCO3 | inactive |  |
| COCCCNC(=O)CCc1nc2cccnc2n1Cc1ccc(OC)cc1 | inactive |  |
| O=C(CN1CCN(c2ccccc2F)CC1)c1ccc2c(c1)OCO2 | inactive |  |
| O=c1[nH][nH]c(=O)c2cc(N3CCCC3)ccc12 | inactive |  |
| COc1cc(Cl)c(C)cc1NC(=O)CSc1nnc(-c2cccnc2)n1Cc1ccco1 | inactive |  |
| COc1ccc(N2C(=O)CCC(C(=O)N(C)C3CCCCC3)C2c2ccc(OC)c(OC)c2)cc1 (centres undefined) | inactive |  |
| COc1ccc(CN2CC(C(=O)NCCN3CCN(c4ccccc4F)CC3)CC2=O)cc1 (centres undefined) | inactive |  |

| Structure (SMILES) | Potency | activation |
| --- | --- | --- |
| Cc1cc2c(cc1C)NC1=C(N2)O[C@H](c2c[nH]c3ccc(COc4ccccc4)cc23)C1=O |  | 3.07% [at 11.4 µM] (inactive) |
| CC(C)[C@@H](OCc1ccccc1)[C@H](C)/C=N\OC[C@@H](C)[C@H](OCc1ccccc1)C(C)C |  | 2.03% [at 11.4 µM] (inactive) |
| CCC(C)(C)n1nnnc1C(c1cccs1)N1CCN(c2nc3ccccc3s2)CC1 (centres undefined) | 3.16 µM (active) |  |
| CCc1cc(=O)oc2cc(OCC(=O)N3CCCc4ccccc43)ccc12 | inactive |  |
| CCOC(=O)N1CCC(O)(c2cc(C)c(C)cc2C)CC1 | inactive |  |
| CCCC[C@@H]1C[C@H]1C(NC(=O)c1ccc(-c2ccccc2)cc1)c1ccc(-c2ccccc2)cc1 (some centres undefined) | inactive |  |
| Cc1ccccc1-c1nc(N(C)Cc2ccco2)c2ccccc2n1 | 25.1 µM (active) |  |
| Cc1cccc2cc(CN(Cc3cccs3)C(c3nnnn3C3CCCC3)C(C)C)c(=O)[nH]c12 (centres undefined) | inactive |  |
| O=C(c1ccc([N+](=O)[O-])cc1)[C@@H](Br)[C@@H](Br)c1ccnc2ccccc12 |  | 8.13% [at 11.4 µM] (inactive) |
| O=C(CSc1nnc(-c2ccoc2)o1)N1CCOCC1 | inactive |  |
| CCCOC(=O)c1[nH]c2c(c1C)C(=O)CC(c1cc(OC)c(OC)c(OC)c1)C2 (centres undefined) | 15.8 µM (active) |  |
| CC(=O)N1CCN(c2ccc(NCc3ccc(C(C)C)cc3)cc2)CC1 | 3.98 µM (active) |  |
| O=C(CC1CCCCC1)Nc1c2c(nn1-c1ccc(F)cc1)CS(=O)(=O)C2 | 15.8 µM (active) |  |
| CCOC(=O)N1CCN(C(=O)C2CCN(c3ncnc4c3sc3cccc(F)c34)CC2)CC1 | inactive |  |
| COc1ccc2c(c1)C(C)=CC(C)(C)N2C(=O)CNCc1ccc2c(c1)OCO2 | 25.1 µM (active) |  |
| CO/N=C\[C@@H](C)[C@H](OCc1ccccc1)C(C)C |  | -0.643% [at 11.4 µM] (inactive) |
| CC(=O)OCC1OC(C#CCCCc2ccccc2)C=CC1OC(C)=O (centres undefined) |  | -0.905% [at 11.4 µM] (inactive) |
| CC1CCCCN1CC(=O)NCc1ccc2c(c1)OCO2 (centres undefined) | inactive |  |
| Fc1ccc(Cn2nnnc2C(c2cccs2)N2CCCCCC2)cc1 (centres undefined) | 31.6 µM (active) |  |
